Data from PubChem BioAssay AID504408 (Broad Institute, 2011).
About 5,200 (1.7%) of roughly 300,000 compounds were called active. Shown is part of a subset that was picked to be rich in actives. A number with no mark means an inactive call.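 Rule for the calls: active = mean replicate activation of at least 50% with a set share of replicates each reaching 50%; inconclusive = only one of those two conditions met; inactive = mean below 50% and too few replicates reaching it.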

Experiment: HSF-1 response element luciferase induction – NIH3T3-HGL cells, MG132 stress, luminescence, single point, primary screen (AID 504408);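 note: 0% = median of the neutral control wells and 100% = twice that signal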
Details: NIH3T3-HGL HSF-1 luciferase reporter, MG132, 8 h; at 9 µM; stronger effect = higher value; 100% = twice DMSO control signal

SMILES	activation
CN(CC(=O)NCc1cccnc1)S(=O)(=O)c1cc(Cl)ccc1Cl	1.99%
Cc1cccc(-c2noc(-c3ccc(F)cc3)n2)c1	55% (active)
COc1ccccc1CCNC(=O)CN1C(=O)NC2(CCCC2)C1=O	-21.2%
Cc1cccc(C(=O)NCC(=O)OCC(=O)N2CC3(C)CC2CC(C)(C)C3)c1 (stereo unspecified)	15.9%
CCN(c1cccc(C)c1)S(=O)(=O)c1ccc(-c2coc(C)n2)cc1	-1.05%
Cc1n[nH]c(=O)c2c(NC(=O)CSc3ccccc3F)oc(C)c12	6.59%
Cn1c(=O)c([N+](=O)[O-])c(Oc2ccccc2)c2ccccc21	6.27%
CSCCC(NC(=O)COc1ccccc1)C(=O)OCCOc1ccc(F)cc1 (stereo unspecified)	-8.89%
Cc1cc(C)c2nc(NC(=O)C3CCCO3)sc2c1 (stereo unspecified)	61.5% (active)
O=C(NCCNc1ccc([N+](=O)[O-])cc1Cl)c1ccccc1F	18.7%
Cc1nn(-c2ccccc2)c(Cl)c1C(=O)Nc1ccccc1	-8.73%
O=C1CCc2cc(S(=O)(=O)Nc3ccc(C(F)(F)F)cc3)cc3c2N1CC3	15.1%
O=[N+]([O-])c1cc(Br)c(O)c(/C=N/Nc2nc3ccccc3s2)c1	57.3% (active)
COc1cccc(N2CC(NC(=O)c3ccc4ccccc4c3)CC2=O)c1 (stereo unspecified)	-3.4%
COC(=O)c1c(NC(=O)CN(c2ccc(C)c(C)c2)S(C)(=O)=O)sc2c1CCCC2	31.3%
COC(=O)CSc1nc(C)c2ccc(OC)cc2n1	17.7%
O=C(/C=C/c1ccc(OCc2c(F)cccc2Cl)cc1)N1CCOCC1	67.7% (active)
CC(=O)Nc1ccc(NC(=O)C(C)OC(=O)C2CC(=O)N(CCc3ccccc3)C2)cc1 (stereo unspecified)	-21.8%
CCOC(=O)c1ccc(CS(=O)c2ccc(Cl)cc2)o1 (stereo unspecified)	8.33%
Cc1ccc2c(NC(=O)C3CC3)cccc2n1	-0.793%
O=C(NCc1ccc2c(c1)OCO2)c1c(O)nc2sccn2c1=O	14.5%
CCN(C(=O)CSc1nnnn1-c1ccccc1OC)C1CCS(=O)(=O)C1 (stereo unspecified)	26%
COc1ccc2c(c1)O/C(=C\c1ccccc1O)C2=O	61.8% (active)

SMILES	activation
O=C(NCCC1CCCCN1S(=O)(=O)c1cccs1)C(=O)Nc1ccc(F)cc1F (stereo unspecified)	-7.29%
Cc1cc(C(=O)N/N=C\C(Br)=C\c2ccccc2)c(C)o1	112% (active)
O=C(O)CN1CCN(C(c2ccccc2)c2ccccc2)CC1	-26.6%
COc1ccc(C(=O)CN2C(=O)NC3(CCc4ccccc43)C2=O)c(OC)c1 (stereo unspecified)	-14%
CSc1ccc(S(=O)(=O)NCC(=O)OCC(=O)NC2(C#N)CCCCC2)cc1[N+](=O)[O-]	1.77%
Cc1ccc(C(=O)N/N=C/c2cccc3ccccc23)cn1	15.6%
Cc1ccccc1-n1nnc2c(=O)oc3ccccc3c21	105% (active)
Oc1ccc(-c2cccc(-c3ccc(O)cc3)c2)cc1	62% (active)
COc1ccc(NC(=O)CN(C)C(=O)c2cc(-c3ccc(C)o3)nc3ccccc23)cc1	19.7%
CN(CC(=O)Nc1cccc(F)c1)C(=O)C1CC(=O)N(CCc2ccccc2)C1 (stereo unspecified)	-1.17%
CCN(C(=O)COC(=O)C1CCN(S(=O)(=O)c2ccc(C)c(C)c2)CC1)C1CCS(=O)(=O)C1 (stereo unspecified)	1.03%
N#Cc1cccc(OC(=O)c2ccc3c(=O)n4c(nc3c2)CCC4)c1	-0.984%
CCOc1ccc(NS(=O)(=O)c2ccc(C(=O)NC3CCN(Cc4ccccc4)CC3)cc2)cc1	-18.5%
Cc1ccc(-c2csc(NC(=O)Cn3[nH]c(=O)c4ccccc4c3=O)n2)cc1	-17.7%
COc1ccccc1C(=O)NC(CCSC)C(=O)NNC(=O)c1ccccc1C (stereo unspecified)	-15.3%
COc1ccc(CCNc2nc(-c3cccc(NC(C)=O)c3)cs2)cc1OC	-4.33%
O=C(C(=O)N1CCc2ccccc2C1)N1CCc2ccccc2C1	2.97%
CCOc1ccc(CC(=O)NCCS(=O)(=O)N2CCN(c3ccccc3)CC2)cc1	3.03%
O=C(NCCNc1ccccc1[N+](=O)[O-])c1ccccc1F	55.9% (active)
O=C(Nc1ccncc1)c1c(F)cccc1F	-55.9%
Nc1nc(Nc2ccccc2)nc(NCCO)c1[N+](=O)[O-]	12.4%
COc1cc(OC)nc(S(C)(=O)=O)n1	-10.3%
Cc1sc2ncnc(N3CCC(C(=O)Nc4nc5ccc(Cl)cc5s4)CC3)c2c1C	8.18%
